Here are results for 40 molecules from PubChem BioAssay (Tox21).

Results filed as inconclusive are left out. Entries that show only a call come without a potency. Activity calls are given as the source filed them. Calls follow the shape of the dose curve; as a rule, active = well fitted cell-killing curve with a large enough effect in the repeat runs; inconclusive = weak or mixed curves; inactive = no such curve, though single readings can be large or run the other way. Positions of bridges follow the written chain, without caps; N, C: chain ends. Non-standard residues stand in square brackets, D forms with d. Residues, ends and D or L forms follow the SMILES beside them. *: point of attachment. X1 = CC[C@@H](C)[C@@H](N)C1=N[C@H](C(=O)*)CS1; d(aIle) = CC[C@H](C)[C@@H](N)C(=O)O; dOrn = NCCC[C@@H](N)C(=O)O
Potency is read from the fitted curve at half-maximal effect.

The nature of the assay: qHTS assay to identify small molecule antagonists of the androgen receptor (AR) signaling pathway - cell viability counter screen (AID 743033; also: nearly all actives have a fitted effect of over 45% in size). Particulars: AR-bla HEK293 viability, CellTiter-Glo luminescence, 16 h; series mostly up to 58.5 µM. The source says:
National Center for Advancing Translational Sciences [NCATS]
NIH Chemical Genomics Center [NCGC]
U.S. Environmental Protection Agency [EPA]
National Institutes of Environmental Health Sciences [NIEHS]
National Toxicology Program [NTP]
U.S. Food and Drug Administration [FDA]
Androgen receptor (AR), a nuclear hormone receptor, plays a critical role in AR-dependent prostate cancer and other androgen related diseases. Endocrine disrupting chemicals (EDCs) and their interactions with steroid hormone receptors like AR may cause disruption of normal endocrine function as well as interfere with metabolic homeostasis, reproduction, developmental and behavioral functions. To identify the compounds that inhibit AR signaling, GeneBLAzer AR-UAS-bla-GripTite cell line (Invitrogen, Carlsbad, CA, USA) containing a beta-lactamase reporter gene under control of an Upstream Activator Sequence (UAS) stably integrated into HEK293 cells was used to screen the Tox21 10K compound library. The cytotoxicity of the Tox21 compound library against the AR-bla cell line was tested in parallel by measuring the cell viability using CellTiter-Glo assay in the same wells.
Tox21 Assay Protocol Summary:
AR-bla cells were dispensed at 2,000 cells/5 uL of assay medium per well into black wall/clear-bottom 1536-well plates using a Multidrop Combi (ThermoFisher Scientific, Waltham, MA) dispenser. After the assay plates were incubated at a 37C and 5% CO2 for 4 hr, 23 nL of compounds dissolved in DMSO, positive controls or DMSO only was transferred to the assay plate by a Pintool station (Kalypsys, San Diego, CA), followed by addition of 1 uL of agonist (R1881) in culture medium using a Bioraptr Flying Reagent Dispenser (FRD) workstation (Beckman Coulter, Indianapolis, IN, USA). The plates were incubated at a 37C and 5% CO2 for 16 h. After 1 uL of LiveBLAzerTM B/G FRET substrate was added using a Bioraptr FRD, the plates were incubated at room temperature for 2 h and fluorescence intensity was measured by an Envision plate reader (PerkinElmer, Shelton, CT). For cell viability readout that measures cytotoxicity, 4 ul/well of CellTiter-Glo reagent was added into the assay plates using a Bioraptr FRD. After 30 min incubation at room temperature, the luminescence intensity in the plates was measured using a ViewLux (PerkinElmer) plate reader.
Background: In qHTS, concentration-response curves come from the screen itself.
Take `C[N+]1(CCCCC[N+]2(C)CCCC2)CCCC1`: the Potency result is “inactive”. Regarding `CN1C(C(=O)Nc2ccccn2)C(=O)c2sc(Cl)cc2S1(=O)=O` (stereo not given), the Potency result is “inactive”.

Take `CCOC(=O)Cc1ccc(-c2ccccc2)cc1`: the Potency entry was “inactive”. The entry for `NC(=O)[C@@H]1CCCN1C(=O)[C@H](Cc1cnc[nH]1)NC(=O)[C@@H]1CCC(=O)N1` is “inactive”. For `NC(N)=NCCCCN=C(N)N`, the Potency result was “inactive”.

Take `CO[C@H]1C[C@H](O[C@H]2[C@H](C)[C@@H](O[C@@H]3O[C@H](C)C[C@H](N(C)C)[C@H]3O)[C@@H](C)C[C@]3(CO3)C(=O)[C@H](C)[C@@H](O)[C@@H](C)[C@@H](C)OC(=O)[C@@H]2C)O[C@@H](C)[C@@H]1O`: the Potency entry is “inactive”.

In the case of `CC(=O)O[C@H]1C[C@@H]2CC[C@@H]3[C@H](CC[C@@]4(C)[C@H]3C[C@H]([N+]3(C)CCCCC3)[C@@H]4OC(C)=O)[C@@]2(C)C[C@@H]1[N+]1(C)CCCCC1`, the Potency entry was “inactive”.

Consider `Cc1cc(F)ccc1-c1cc(N2CC[C@@H](O)[C@H]2CO)ncc1N(C)C(=O)C(C)(C)c1cc(C(F)(F)F)cc(C(F)(F)F)c1`, for which the Potency was 30.4 µM (active). The same measure for `CN=C(N)NCCC[C@H](N)C(=O)O`: “inactive”; for `O=C1c2ccccc2C(=O)C1c1ccc(F)cc1`: “inactive”. Take `CCC[C@@H]1C[C@@H](C(=O)N[C@@H]([C@H]2O[C@H](SC)[C@H](OP(=O)(O)O)[C@@H](O)[C@H]2O)[C@H](C)Cl)N(C)C1`: the Potency result is “inactive”. Turning to `CCc1cn([C@H]2C[C@H](O)[C@@H](CO)O2)c(=O)[nH]c1=O`, the Potency result is “inactive”.

`O=C(N[C@H](CO)[C@H](O)c1ccc([N+](=O)[O-])cc1)C(Cl)Cl`: the Potency result was “inactive”. For the molecule `C=CC1=C(C(=O)O)N2C(=O)[C@@H](NC(=O)/C(=N\O)c3csc(N)n3)[C@H]2SC1` (stereo in doubt), the Potency entry is “inactive”. With `Oc1ccc(Cl)c2c1CCC2`, the Potency result is “inactive”. The entry for `O=C[C@H](O)[C@@H](O)[C@@H](O)[C@H](O)CO` is “inactive”.

On to `O=P(O)(O)CP(=O)(O)O`, for which the Potency result is “inactive”.

Regarding `CC(C)(Oc1ccc(C2CCCc3ccccc32)cc1)C(=O)O` (stereo not given), the Potency result was “inactive”. Consider `CO[C@H]1C[C@@H]2CC[C@@H](C)[C@@](O)(O2)C(=O)C(=O)N2CCCC[C@H]2C(=O)O[C@H]([C@H](C)C[C@@H]2CC[C@@H](O)[C@H](OC)C2)CC(=O)[C@H](C)C=C(C)[C@@H](O)[C@@H](OC)C(=O)[C@H](C)C[C@H](C)/C=C/C=CC=C1C`, for which the Potency result is “inactive”.

On to `CC1CCCC(C)N1NC(=O)c1ccc(Cl)c(S(N)(=O)=O)c1` (stereo not given), for which the Potency result is “inactive”. Consider `c1ccc(-n2cnnn2)cc1`, for which the Potency result is “inactive”. Consider `COc1ccc(/C=C/C(=O)Nc2ccccc2C(=O)O)cc1OC`, for which the Potency result was “inactive”. The entry for `CC[C@@H](C)[C@@H](N)C1=N[C@H](C(=O)N[C@@H](CC(C)C)C(=O)N[C@@H](CCC(=O)O)C(=O)N[C@@H](C(=O)N[C@@H]2CCCCNC(=O)[C@@H](CC(N)=O)NC(=O)[C@@H](CC(=O)O)NC(=O)[C@@H](Cc3cnc[nH]3)NC(=O)[C@@H](Cc3ccccc3)NC(=O)[C@@H]([C@H](C)CC)NC(=O)[C@@H](CCCN)NC2=O)[C@@H](C)CC)CS1` (X1-LE[d(aIle)][dK][dOrn][dI][dF][dH][dD][dN]; lactam 4-C) is “inactive”; for `CNC(=O)OCc1cccc(COC(=O)NC)n1` it is “inactive”; for `CC/C=C\C/C=C\C/C=C\C/C=C\C/C=C\C/C=C\CCC(=O)O` it is “inactive”. On to `CC(C)=CCC/C(C)=C/CC/C(C)=C/CC/C=C(\C)CC/C=C(\C)CCC=C(C)C`, for which the Potency result was “inactive”. The same measure for `CC(C)[C@H](NC(=O)[C@H](CC(=O)O)NC(=O)[C@H](CCCCN)NC(=O)[C@@H](N)CCCN=C(N)N)C(=O)N[C@@H](Cc1ccc(O)cc1)C(=O)O` (H-RKDVY-OH): “inactive”; for `CN(Cc1ccccc1)Cc1ccccc1`: “inactive”; for `C=C1C(=C/C=C2\CCC[C@]3(C)[C@@H]([C@H](C)CCCC(C)C)CC[C@@H]23)C[C@@H](O)C[C@@H]1O`: “inactive”. Take `O=C(Cn1cnnn1)N[C@@H]1C(=O)N2C(C(=O)O)=C(CSc3nncs3)CS[C@H]12`: the Potency result is “inactive”. The entry for `C/C(=C\C(=O)OCCCCCCCCC(=O)O)C[C@@H]1OC[C@H](C[C@@H]2O[C@H]2[C@@H](C)[C@H](C)O)[C@@H](O)[C@H]1O` is “inactive”.

With `OCC1(CO)COC(C(Cl)(Cl)Cl)OC1`, the Potency entry is “inactive”. Consider `COc1c(Br)cc(Br)c(C)c1Br`, for which the Potency entry is “inactive”. The same measure for `Nc1nc(/C(=C/CC(=O)O)C(=O)N[C@@H]2C(=O)N3C(C(=O)O)=CCS[C@H]23)cs1`: “inactive”; for `C/C=C/C1=C(C(=O)O)N2C(=O)[C@@H](NC(=O)[C@H](N)c3ccc(O)cc3)[C@H]2SC1`: “inactive”; for `O=C(O)/C=C/C(O)c1ccc(Cl)cc1` (stereo not given): “inactive”. The same measure for `COc1cccc(-c2ccc(/C=C\CN3CCCCCC3)cc2Cl)c1`: 38.7 µM (active); for `CC[C@H]1OC(=O)[C@H](C)C(=O)[C@H](C)[C@@H](O[C@@H]2O[C@H](C)C[C@H](N(C)C)[C@H]2O)[C@](C)(OC)C[C@@H](C)C(=O)[C@H](C)[C@H]2N(CCCCn3cnc(-c4cccnc4)c3)C(=O)O[C@]12C`: “inactive”; for `Cc1cc(-c2ccc(N=Nc3ccc4c(S(=O)(=O)O)cc(S(=O)(=O)O)c(N)c4c3O)c(C)c2)ccc1N=Nc1ccc2c(S(=O)(=O)O)cc(S(=O)(=O)O)c(N)c2c1O`: “inactive”. `CO/N=C(\C(=O)N[C@@H]1C(=O)N2C(C(=O)O)=C(CSc3nc(C)c(CC(=O)O)s3)CS[C@H]12)c1csc(N)n1`: the Potency entry is “inactive”.
